Here are results for three compounds from PubChem BioAssay (EPA / NIEHS).

Records with an inconclusive call do not appear. The source made the active and inactive calls. Rule for the calls, unless noted: active = hit-call score of the fitted dose curve at least 0.9, where 1 is the maximum; inconclusive = response in the unintended direction; inactive = score below 0.9.

Experiment [1] deals with human Peroxisome Proliferator-activated Receptor alpha (PPARa), PPARA (gene 5465) (UniProt Q07869). Nature of the experiment: ATG_PPARa_TRANS: Attagene TRANS-FACTORIAL HepG2 Assay for human Peroxisome Proliferator-activated Receptor alpha (PPARa) (AID 2283001). An outline of the steps: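 Reporter transcripts from GAL4-UAS units in transfected HepG2 were quantified 24 h after dosing. Detection used reverse transcription, PCR, fluorescent primer extension and capillary electrophoresis, with DMSO as baseline.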
Chain of human Peroxisome Proliferator-activated Receptor alpha (PPARa), PPARA (gene 5465) (Q07869 whole entry, looked up, the tested form may be a part): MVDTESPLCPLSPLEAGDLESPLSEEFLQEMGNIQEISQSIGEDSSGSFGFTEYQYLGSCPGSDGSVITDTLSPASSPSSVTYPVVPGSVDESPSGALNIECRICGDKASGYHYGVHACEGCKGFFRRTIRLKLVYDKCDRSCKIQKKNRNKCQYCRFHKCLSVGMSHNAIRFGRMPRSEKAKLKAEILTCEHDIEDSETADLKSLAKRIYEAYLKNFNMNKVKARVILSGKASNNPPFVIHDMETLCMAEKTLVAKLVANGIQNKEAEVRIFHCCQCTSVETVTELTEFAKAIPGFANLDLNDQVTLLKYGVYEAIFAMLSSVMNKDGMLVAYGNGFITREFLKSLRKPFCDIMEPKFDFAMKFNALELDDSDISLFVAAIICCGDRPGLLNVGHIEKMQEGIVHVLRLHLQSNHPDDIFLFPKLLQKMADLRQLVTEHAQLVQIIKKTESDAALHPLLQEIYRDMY

Experiment [2] deals with human Peroxisome Proliferator-activated Receptor delta (PPARd), PPARD (gene 5467) (UniProt Q03181). The experiment in a line: ATG_PPARd_TRANS: Attagene TRANS-FACTORIAL HepG2 Assay for human Peroxisome Proliferator-activated Receptor delta (PPARd) (AID 2283002). The procedure, abridged:
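Transient HepG2 transfection (multiple GAL4-UAS RTUs, chimeric receptor-Gal4); 24 h dosing; total RNA → oligo(dT) RT → PCR → 6-FAM primer extension → HpaI cut → CE. Positive direction vs DMSO.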

A short description of experiment [3]: BSK_3C_Proliferation: Cell Proliferation Assessment in the BioMAP Diversity Plus: 3C Assay (AID 2283006; active = hit-call score of the fitted dose curve at least 0.9, where 1 is the maximum; inactive = score below 0.9;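 note: potency may reflect either rise or fall in cell number versus DMSO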). The note with it: primary human endothelial cells (HUVEC). An outline of the steps: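 Human umbilical vein endothelial cells were grown sub-confluent and exposed to chemical for 48 h, then fixed with 10% TCA and stained with 0.1% sulforhodamine B; absorbance at 560 nm gave relative cell number, fitted bidirectionally against DMSO baseline.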

The target of experiment [4] is Peroxisome proliferator-activated receptor gamma (Homo sapiens) (UniProt P37231). The experiment in a line: ATG_PPARg_TRANS: Attagene TRANS-FACTORIAL HepG2 Assay for human Peroxisome Proliferator-activated Receptor-gamma (PPARg) (AID 2283007). An outline of the steps: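 Human hepatoma HepG2, transient MRTU transfection, 24 h treatment. mRNA reporter signal by RT-PCR plus capillary electrophoresis, fluorescence detection; fitted for increase over DMSO negative control.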
Chain of Peroxisome proliferator-activated receptor gamma (Homo sapiens) (P37231 whole entry, looked up): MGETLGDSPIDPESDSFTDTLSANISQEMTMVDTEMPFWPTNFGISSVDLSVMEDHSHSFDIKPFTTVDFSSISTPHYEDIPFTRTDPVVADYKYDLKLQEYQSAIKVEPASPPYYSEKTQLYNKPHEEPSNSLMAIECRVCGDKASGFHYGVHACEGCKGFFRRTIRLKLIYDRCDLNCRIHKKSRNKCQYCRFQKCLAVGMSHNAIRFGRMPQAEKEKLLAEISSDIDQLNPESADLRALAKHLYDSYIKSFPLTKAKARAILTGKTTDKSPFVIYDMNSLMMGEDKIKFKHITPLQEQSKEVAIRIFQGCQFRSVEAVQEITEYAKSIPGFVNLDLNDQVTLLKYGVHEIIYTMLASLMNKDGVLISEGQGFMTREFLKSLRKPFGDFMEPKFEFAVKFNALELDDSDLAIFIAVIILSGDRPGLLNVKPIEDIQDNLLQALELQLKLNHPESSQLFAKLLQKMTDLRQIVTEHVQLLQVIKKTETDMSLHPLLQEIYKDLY

The target in experiment [5] is Nuclear receptor subfamily 1 group I member 2 (Homo sapiens) (UniProt O75469). Nature of the experiment: ATG_PXR_TRANS: Attagene TRANS-FACTORIAL HepG2 Assay for human Pregnane X Receptor (PXR) (AID 2283008). An outline of the steps:
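HepG2 cells transiently transfected with GAL4-UAS reporter units and PXR-Gal4 chimera, exposed 24 h. Reporter mRNA quantified by RT-PCR, fluorescent labelling, HpaI digestion and capillary electrophoresis; gain of signal vs DMSO.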

Experiment [6] addresses human RAR-related Orphan Receptor beta (RORb), RORB (gene 6096) (UniProt Q92753). The experiment in a line: ATG_RORb_TRANS: Attagene TRANS-FACTORIAL HepG2 Assay for human RAR-related Orphan Receptor beta (RORb) (AID 2283010). An outline of the steps:
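HepG2 cells were transiently transfected with multiplexed GAL4-UAS reporter units expressing chimeric nuclear receptor–GAL4 proteins, then dosed for 24 h. Reporter mRNA was quantified by RT-PCR with fluorescent labelling and capillary electrophoresis; gain of signal was fitted relative to DMSO.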

The target in experiment [7] is human RAR-related Orphan Receptor gamma (RORg), RORC (gene 6097) (UniProt P51449). The experiment in a line: ATG_RORg_TRANS: Attagene TRANS-FACTORIAL HepG2 Assay for human RAR-related Orphan Receptor gamma (RORg) (AID 2283011). An outline of the steps:
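Activity is scored as increase in GAL4-UAS reporter mRNA over DMSO, detected by fluorescent RT-PCR and capillary electrophoresis in HepG2 cells transiently expressing a RORg-Gal4 chimera, 24 h after dosing.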

Experiment [8] concerns the target Retinoic acid receptor RXR-alpha (Homo sapiens) (UniProt P19793). Nature of the experiment: ATG_RXRa_TRANS: Attagene TRANS-FACTORIAL HepG2 Assay for human Retinoid X Receptor alpha (RXRa) (AID 2283012). An outline of the steps: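 HepG2 cells transiently transfected with multiplexed GAL4-UAS reporter units and chimeric NR-GAL4 fusions, dosed 24 h. Reporter mRNA measured by RT-PCR, FAM labelling, HpaI digestion and capillary electrophoresis; gain-of-signal fitted relative to DMSO baseline.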

The target of experiment [9] is human Retinoid X Receptor beta (RXRb), RXRB (gene 6257) (UniProt P28702). The experiment in a line: ATG_RXRb_TRANS: Attagene TRANS-FACTORIAL HepG2 Assay for human Retinoid X Receptor beta (RXRb) (AID 2283013). An outline of the steps:
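HepG2 cells transiently transfected with multiplexed reporter units driven by GAL4-UAS and exogenous chimeric NR-Gal4 proteins; treated 24 h. Reporter mRNA measured by RT-PCR, 6-FAM labelling and capillary electrophoresis; gain-of-signal fitted versus DMSO baseline.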

Read-out in experiment [10]: E-selectin (Homo sapiens) (UniProt P16581)
Nature of the experiment: BSK_3C_Eselectin: BioMAP Diversity Plus: 3C Assay for Eselectin Biomarker Activity (AID 2283015; active = hit-call score of the fitted dose curve at least 0.9, where 1 is the maximum; inactive = score below 0.9;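 for outcome: cell surface E-selectin protein quantified by ELISA 24 h after dosing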). Conditions: primary human endothelial cells (HUVEC); actives raise or lower the signal. An outline of the steps:
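Human vascular endothelium from umbilical vein is exposed to test chemicals for 24 h. E-selectin levels are read by ELISA and compared with DMSO controls.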

Read-out in experiment [11]: Interleukin-1 alpha (IL1a), IL1A (gene 3552)
Nature of the experiment: BSK_BE3C_IL1a: BioMAP Diversity Plus: BE3C Assay for Interleukin-1 alpha (IL1a) Biomarker Activity (AID 2283016; active = hit-call score of the fitted dose curve at least 0.9, where 1 is the maximum; inactive = score below 0.9). The note with it: primary human bronchial epithelial cells; actives raise or lower the signal. The procedure, abridged:
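Human primary bronchial epithelial cells (BE3C system) were dosed with compound and IL-1a measured by ELISA 24 h later. Activity was fitted bidirectionally against DMSO baseline; cytotoxicity was tracked in parallel cultures by SRB total-protein staining.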

Read-out in experiment [12]: Monocyte Chemoattractant Protein-1 (MCP1), CCL2 (gene 6347)
The experiment in a line: BSK_3C_MCP1: BioMAP Diversity Plus: 3C Assay for Monocyte Chemoattractant Protein-1 (MCP1) Biomarker Activity (AID 2283017; active = hit-call score of the fitted dose curve at least 0.9, where 1 is the maximum; inactive = score below 0.9). Conditions: primary human endothelial cells (HUVEC); actives raise or lower the signal. An outline of the steps: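 Endothelial cells from human umbilical vein are dosed with chemical, cultured 24 h, then assayed for MCP-1 by ELISA; both increases and decreases are modelled against DMSO controls.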

Read-out in experiment [13]: Monocyte Chemoattractant Protein-1 (MCP1), CCL2 (gene 6347)
Nature of the experiment: BSK_4H_MCP1: BioMAP Diversity Plus: 4H Assay for Monocyte Chemoattractant Protein-1 (MCP1) Biomarker Activity (AID 2283018; active = hit-call score of the fitted dose curve at least 0.9, where 1 is the maximum; inactive = score below 0.9). Conditions: primary human endothelial cells (HUVEC); actives raise or lower the signal. The procedure, abridged: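 Human umbilical vein endothelial cells (4H system) dosed with chemical; MCP-1 measured by ELISA 24 h after dosing. Bidirectional curve fitting against DMSO negative control as baseline; parallel SRB total-protein staining tracks overt cytotoxicity.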

Read-out in experiment [14]: Human Leukocyte Antigen - DR isotype (HLADR), HLA-DRA (gene 3122)
The experiment in a line: BSK_3C_HLADR: BioMAP Diversity Plus: 3C Assay for Human Leukocyte Antigen - DR isotype (HLADR) Biomarker Activity (AID 2283019; active = hit-call score of the fitted dose curve at least 0.9, where 1 is the maximum; inactive = score below 0.9). Conditions: primary human endothelial cells (HUVEC); actives raise or lower the signal. An outline of the steps: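 Endothelial cells from human umbilical vein are treated with test chemical; after 24 h, HLA-DR levels are measured by ELISA. Data are fitted in both directions using DMSO as the baseline.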

Read-out in experiment [15]: Interleukin-8 (IL8), CXCL8 (gene 3576)
The experiment in a line: BSK_3C_IL8: BioMAP Diversity Plus: 3C Assay for Interleukin-8 (IL8) Biomarker Activity (AID 2283020; active = hit-call score of the fitted dose curve at least 0.9, where 1 is the maximum; inactive = score below 0.9). The note with it: primary human endothelial cells (HUVEC); actives raise or lower the signal. The procedure, abridged:
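Primary human umbilical vein endothelial cells (3C system) were exposed to test chemical for 24 h, then IL-8 was quantified by ELISA. Responses were fitted bidirectionally against DMSO vehicle as baseline.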

Read-out in experiment [16]: Monokine induced gamma interferon (MIG), CXCL9 (gene 4283)
Nature of the experiment: BSK_3C_MIG: BioMAP Diversity Plus: 3C Assay for Monokine induced gamma interferon (MIG) Biomarker Activity (AID 2283021; active = hit-call score of the fitted dose curve at least 0.9, where 1 is the maximum; inactive = score below 0.9). The note with it: primary human endothelial cells (HUVEC); actives raise or lower the signal. The procedure, abridged: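 Primary human umbilical vein endothelial cells in the 3C system were exposed to chemical for 24 h, after which MIG was quantified by ELISA. Activity was fitted bidirectionally against DMSO as negative control and baseline.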

For experiment [17], the target named is Retinoic acid receptor alpha (Homo sapiens) (UniProt P10276). Nature of the experiment: ATG_RARa_TRANS: Attagene TRANS-FACTORIAL HepG2 Assay for human Retinoic Acid Receptor alpha (RARa) (AID 2283005). An outline of the steps:
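Reporter transcripts, measured by RT-PCR with fluorescent labeling and capillary electrophoresis after 24 h dosing, reflect activity of an exogenous human RARa–GAL4 fusion in transiently transfected HepG2. Fitted for increase relative to DMSO.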

Experiment [18] has as its target human Retinoic Acid Receptor gamma (RARg), RARG (gene 5916) (UniProt P13631). Nature of the experiment: ATG_RARg_TRANS: Attagene TRANS-FACTORIAL HepG2 Assay for human Retinoic Acid Receptor gamma (RARg) (AID 2283009). The procedure, abridged:
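HepG2 cells transiently transfected with multiplexed reporter units expressing chimeric RARg-GAL4 and GAL4-UAS-driven reporters; 24 h compound exposure. Reporter mRNA quantified by RT-PCR with fluorescent labelling and capillary electrophoresis; gain-of-signal fitted relative to DMSO baseline.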

Read-out in experiment [19]: Intercellular Adhesion Molecule 1 (ICAM1), ICAM1 (gene 3383)
Nature of the experiment: BSK_3C_ICAM1: BioMAP Diversity Plus: 3C Assay for Intercellular Adhesion Molecule 1 (ICAM1) Biomarker Activity (AID 2283003; active = hit-call score of the fitted dose curve at least 0.9, where 1 is the maximum; inactive = score below 0.9). The note with it: primary human endothelial cells (HUVEC); actives raise or lower the signal. An outline of the steps:
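Primary human umbilical vein endothelial cells in the BioMAP 3C system were exposed to chemicals for 24 h, then ICAM-1 was quantified by ELISA. Activity was fitted bidirectionally against the DMSO negative control baseline.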

In experiment [20] the target is human Thyroid Receptor alpha (THRa1), THRA (gene 7067) (UniProt P10827). The experiment in a line: ATG_THRa1_TRANS: Attagene TRANS-FACTORIAL HepG2 Assay for human Thyroid Receptor alpha (THRa1) (AID 2283014). The procedure, abridged:
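First, HepG2 cells receive multiple GAL4-UAS reporter units and the chimeric receptor. They are then dosed for 24 h, after which RNA is reverse-transcribed, amplified, labelled, HpaI-cut and sized by capillary electrophoresis; gain relative to DMSO is scored.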

Chain of human Retinoid X Receptor beta (RXRb), RXRB (gene 6257) (P28702 whole entry, looked up, the tested form may be a part): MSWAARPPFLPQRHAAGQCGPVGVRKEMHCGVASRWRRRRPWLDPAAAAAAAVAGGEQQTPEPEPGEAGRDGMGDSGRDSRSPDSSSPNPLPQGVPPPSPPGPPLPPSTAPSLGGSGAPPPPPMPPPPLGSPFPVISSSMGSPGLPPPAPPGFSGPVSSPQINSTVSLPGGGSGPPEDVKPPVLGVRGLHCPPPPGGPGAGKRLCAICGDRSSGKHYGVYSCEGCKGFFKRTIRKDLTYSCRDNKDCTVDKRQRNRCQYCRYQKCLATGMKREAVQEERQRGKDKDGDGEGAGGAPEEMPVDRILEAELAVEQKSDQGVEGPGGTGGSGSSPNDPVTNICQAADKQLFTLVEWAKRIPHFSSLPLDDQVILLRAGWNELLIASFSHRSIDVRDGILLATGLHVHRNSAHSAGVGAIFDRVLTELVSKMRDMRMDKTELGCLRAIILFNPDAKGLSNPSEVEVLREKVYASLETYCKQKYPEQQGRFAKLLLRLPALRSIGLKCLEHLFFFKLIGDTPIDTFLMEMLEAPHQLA
Chain of E-selectin (Homo sapiens) (P16581 whole entry, looked up): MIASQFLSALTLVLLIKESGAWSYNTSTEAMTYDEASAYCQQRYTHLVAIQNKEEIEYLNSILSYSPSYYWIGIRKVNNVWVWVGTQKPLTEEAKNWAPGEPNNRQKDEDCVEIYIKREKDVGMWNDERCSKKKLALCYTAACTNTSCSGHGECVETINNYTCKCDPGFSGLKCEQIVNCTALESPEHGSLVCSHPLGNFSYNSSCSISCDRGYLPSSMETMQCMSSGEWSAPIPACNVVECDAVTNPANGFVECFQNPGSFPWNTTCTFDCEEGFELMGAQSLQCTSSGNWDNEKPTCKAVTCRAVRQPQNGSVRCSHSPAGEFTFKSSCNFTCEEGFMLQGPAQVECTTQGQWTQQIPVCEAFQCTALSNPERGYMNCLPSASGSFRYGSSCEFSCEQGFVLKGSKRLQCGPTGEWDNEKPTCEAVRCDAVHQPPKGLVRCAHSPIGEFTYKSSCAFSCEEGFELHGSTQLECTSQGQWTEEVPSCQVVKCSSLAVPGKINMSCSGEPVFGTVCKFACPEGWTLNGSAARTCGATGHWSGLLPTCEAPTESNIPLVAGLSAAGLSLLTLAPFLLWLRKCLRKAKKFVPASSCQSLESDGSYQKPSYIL
Chain of Nuclear receptor subfamily 1 group I member 2 (Homo sapiens) (O75469 whole entry, looked up, the tested form may be a part): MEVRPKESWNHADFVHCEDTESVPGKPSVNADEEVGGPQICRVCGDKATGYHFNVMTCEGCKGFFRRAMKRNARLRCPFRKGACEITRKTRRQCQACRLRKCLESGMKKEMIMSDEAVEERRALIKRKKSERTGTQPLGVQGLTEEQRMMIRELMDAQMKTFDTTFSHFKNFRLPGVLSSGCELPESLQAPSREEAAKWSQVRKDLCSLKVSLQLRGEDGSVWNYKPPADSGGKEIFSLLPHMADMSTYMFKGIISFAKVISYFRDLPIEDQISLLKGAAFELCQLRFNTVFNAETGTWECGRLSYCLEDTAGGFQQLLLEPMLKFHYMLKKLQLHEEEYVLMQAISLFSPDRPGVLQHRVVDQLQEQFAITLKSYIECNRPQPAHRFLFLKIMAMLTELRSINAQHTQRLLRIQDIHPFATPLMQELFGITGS
Chain of human Peroxisome Proliferator-activated Receptor delta (PPARd), PPARD (gene 5467) (Q03181 whole entry, looked up, the tested form may be a part): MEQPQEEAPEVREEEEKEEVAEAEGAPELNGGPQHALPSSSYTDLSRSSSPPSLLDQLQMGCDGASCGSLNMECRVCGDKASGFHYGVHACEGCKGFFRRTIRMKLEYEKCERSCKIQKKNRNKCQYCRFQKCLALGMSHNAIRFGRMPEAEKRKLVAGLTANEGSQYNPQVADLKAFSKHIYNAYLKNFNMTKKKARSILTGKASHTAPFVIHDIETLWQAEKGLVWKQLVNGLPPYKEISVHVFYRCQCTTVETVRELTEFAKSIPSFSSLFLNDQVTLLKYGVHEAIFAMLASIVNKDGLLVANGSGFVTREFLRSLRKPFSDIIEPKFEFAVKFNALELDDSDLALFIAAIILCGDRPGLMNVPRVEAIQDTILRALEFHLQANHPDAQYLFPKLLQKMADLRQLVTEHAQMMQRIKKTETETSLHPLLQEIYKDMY
Chain of human RAR-related Orphan Receptor beta (RORb), RORB (gene 6096) (Q92753 whole entry, looked up, the tested form may be a part): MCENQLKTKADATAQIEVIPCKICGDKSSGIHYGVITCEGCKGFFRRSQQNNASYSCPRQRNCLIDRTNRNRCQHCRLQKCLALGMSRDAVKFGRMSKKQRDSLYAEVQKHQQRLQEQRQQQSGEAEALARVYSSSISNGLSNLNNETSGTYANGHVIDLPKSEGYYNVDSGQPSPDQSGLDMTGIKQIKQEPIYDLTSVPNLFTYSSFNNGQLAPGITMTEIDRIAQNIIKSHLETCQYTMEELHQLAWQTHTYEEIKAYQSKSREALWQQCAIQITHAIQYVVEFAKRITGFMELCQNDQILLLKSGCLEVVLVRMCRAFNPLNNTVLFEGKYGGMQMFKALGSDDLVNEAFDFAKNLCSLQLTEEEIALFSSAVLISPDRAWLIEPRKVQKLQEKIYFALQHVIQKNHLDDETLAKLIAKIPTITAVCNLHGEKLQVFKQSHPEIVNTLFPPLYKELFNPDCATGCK
Chain of Retinoic acid receptor RXR-alpha (Homo sapiens) (P19793 whole entry, looked up, the tested form may be a part): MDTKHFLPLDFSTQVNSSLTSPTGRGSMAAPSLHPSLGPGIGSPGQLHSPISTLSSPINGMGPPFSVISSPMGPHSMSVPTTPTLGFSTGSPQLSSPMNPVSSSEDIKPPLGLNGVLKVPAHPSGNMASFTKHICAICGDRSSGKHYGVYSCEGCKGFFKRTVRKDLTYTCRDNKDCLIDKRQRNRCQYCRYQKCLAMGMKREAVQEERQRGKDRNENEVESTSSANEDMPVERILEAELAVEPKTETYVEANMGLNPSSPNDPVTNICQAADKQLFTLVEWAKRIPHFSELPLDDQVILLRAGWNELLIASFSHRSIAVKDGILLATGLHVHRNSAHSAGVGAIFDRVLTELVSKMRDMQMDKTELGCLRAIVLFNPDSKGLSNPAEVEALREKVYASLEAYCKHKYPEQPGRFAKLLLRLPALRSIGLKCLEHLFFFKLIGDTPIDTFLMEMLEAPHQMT
Chain of Retinoic acid receptor alpha (Homo sapiens) (P10276 whole entry, looked up, the tested form may be a part): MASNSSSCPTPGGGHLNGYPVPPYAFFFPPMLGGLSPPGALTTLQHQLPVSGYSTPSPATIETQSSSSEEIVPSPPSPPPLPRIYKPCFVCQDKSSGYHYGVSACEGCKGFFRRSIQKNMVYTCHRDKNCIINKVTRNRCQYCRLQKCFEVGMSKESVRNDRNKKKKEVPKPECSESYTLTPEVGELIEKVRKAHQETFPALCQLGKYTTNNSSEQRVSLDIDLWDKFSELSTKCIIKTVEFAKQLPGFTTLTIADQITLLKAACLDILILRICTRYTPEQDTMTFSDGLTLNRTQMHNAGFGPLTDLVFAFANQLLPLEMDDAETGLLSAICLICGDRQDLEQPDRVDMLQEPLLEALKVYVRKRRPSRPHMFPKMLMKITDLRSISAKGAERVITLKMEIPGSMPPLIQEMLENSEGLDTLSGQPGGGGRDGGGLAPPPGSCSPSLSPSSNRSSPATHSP
Chain of human Retinoic Acid Receptor gamma (RARg), RARG (gene 5916) (P13631 whole entry, looked up, the tested form may be a part): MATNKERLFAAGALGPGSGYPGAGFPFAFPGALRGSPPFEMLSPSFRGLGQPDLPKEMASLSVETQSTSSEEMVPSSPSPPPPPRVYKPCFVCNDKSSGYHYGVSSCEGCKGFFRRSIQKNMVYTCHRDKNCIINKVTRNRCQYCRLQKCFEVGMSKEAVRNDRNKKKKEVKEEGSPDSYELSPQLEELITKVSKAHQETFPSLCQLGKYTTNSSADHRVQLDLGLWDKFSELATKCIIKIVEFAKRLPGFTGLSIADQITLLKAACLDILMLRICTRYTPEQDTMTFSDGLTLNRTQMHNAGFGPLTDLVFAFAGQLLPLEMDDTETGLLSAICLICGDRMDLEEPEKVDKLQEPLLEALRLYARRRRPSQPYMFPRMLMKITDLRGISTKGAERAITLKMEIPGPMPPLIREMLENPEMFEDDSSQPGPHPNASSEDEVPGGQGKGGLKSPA

For the compound `O=CCCCC=O`, the compound was called inactive in experiment [1], in experiment [2], in [4], in experiment [5], in [6] and in experiment [7]. Also, the call in experiment [8], in experiment [9], in [12], in [13], in experiment [15] and in [16] was inactive. The concentration at half-maximal activity (AC50) in [3] is 25.1 µM (active); in experiment [10], 33.7 µM (active); in experiment [11] it was 33.2 µM (active); in experiment [14] it was 29.5 µM (active).

On to `CC(C)(C)c1cc(/C=C2\SC(N)=NC2=O)cc(C(C)(C)C)c1O`, for which the compound was called inactive in experiment [1], in experiment [2], in [17], in [18], in experiment [8] and in [9]. Moreover, in [11], the outcome was inactive. Also, the AC50 in [3] was 13.4 µM (active); in [5], 4.17 µM (active); in [10], 29.3 µM (active); in experiment [12], 30.6 µM (active); in experiment [13] it was 20 µM (active); in [14], 27.5 µM (active). In addition, the half-maximal activity concentration (AC50) in [15] is 30.1 µM (active).

Consider `CCCCCCCCOc1ccc(C(=O)c2ccccc2)c(O)c1`, for which the result in experiment [1], in experiment [2], in experiment [19], in experiment [17], in [4] and in experiment [5] was inactive. For the same compound, the call in experiment [18], in experiment [6], in [8], in experiment [20], in experiment [10] and in [11] was inactive. For the same compound, the outcome in experiment [12], in experiment [13], in experiment [15] and in [16] was inactive. In addition, the AC50 was 30.1 µM (active) in experiment [3] and 24.7 µM (active) in [14].
